Test results: PubChem BioAssay (NCI)
Compounds without any hit were thinned out: in the full panel of roughly 83,000, 20% have a hit.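 96-well plates, one dose, 48 hours. Percent growth reported; active if below 10.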 The source made the active and inactive calls.

Tests used:
Assay in all cases: NCI-60 one-dose screen, 48 h (100 = growth as untreated, 0 = no growth, -100 = all killed)
Settings in all cases: 10 µM unless noted
[1] = tested on: SK-MEL-2 melanoma
[2] = tested on: EKVX NSCLC
[3] = tested on: SN12C renal
[4] = tested on: UO-31 renal
[5] = tested on: TK-10 renal
[6] = tested on: ACHN renal
[7] = tested on: CAKI-1 renal
[8] = tested on: A498 renal
[9] = tested on: CCRF-CEM leukemia
[10] = tested on: MOLT-4 leukemia

Measured: growth

COc1cc(/C=C2/C(=O)Nc3ccc(Cl)cc32)ccc1OCc1ccc(Cl)cc1
inactive: [1] 107% | [2] 88.5% | [3] 88.9% | [4] 74.3% | [5] 129% | [6] 52.7% | [7] 83.3% | [8] 93.4% | [9] 69.5% | [10] 76.7%

O=C1CSC(c2cn(-c3ccccc3)nc2-c2ccc(Cl)cc2)N1c1ccccc1 (stereo not given)
inactive: [1] 112% | [2] 98.8% | [3] 114% | [4] 83.8% | [5] 118% | [6] 104% | [7] 92.3% | [8] 125% | [9] 103% | [10] 114%

O=C(Nc1cc(C(F)(F)F)cc(C(F)(F)F)c1)Nc1ccc2oc(=O)ccc2c1
inactive: [5] 16.1% | [9] 17.5% | [10] 19.7%
active: [1] -18.5% | [2] 9.09% | [3] -7.21% | [4] 1.64% | [6] -3.53% | [7] 1.47% | [8] -1.96%

O=C(COc1ccc(/C=C2\C(=O)Nc3ccc(Cl)cc32)cc1)Nc1ccc(Cl)cc1
inactive: [1] 88.6% | [2] 74.9% | [3] 53% | [4] 50.8% | [5] 112% | [6] 33.3% | [7] 34.8% | [8] 72.4% | [9] 47.2% | [10] 55.5%

C[C@]12CC[C@H]3[C@@H](CC=C4C[C@@H](O)CC[C@@]43C)[C@@H]1CC[C@@H]2[C@](C)(O)CCc1cccnc1
inactive: [1] 79.8% | [2] 36.7% | [3] 79.9% | [4] 63.8% | [5] 84.3% | [6] 60.7% | [7] 69.1% | [8] 72.8% | [9] 59.8% | [10] 48.9%

Cc1ccc2c(n1)C(=O)C(Cl)=C(Nc1ccc(C#N)cc1)C2=O
active: [6] -58.5% | [9] 3.83% | [10] 7.64%
inactive: [1] 104% | [2] 93% | [3] 98% | [4] 16.2% | [5] 104% | [7] 76.5% | [8] 61.6%

CN1CCN(c2ccc(Nc3nc(NCCNC(=O)c4ccc(F)cc4)c4sccc4n3)cc2)CC1
inactive: [1] 104% | [2] 92.7% | [3] 84.2% | [4] 65.5% | [5] 128% | [6] 67.8% | [7] 57.9% | [8] 125% | [9] 38.2% | [10] 23.4%

COC(=O)[C@@H](Cc1c[nH]c2ccccc12)NC(=O)CCCCOc1cc(O)c2c(=O)cc(-c3ccccc3)oc2c1
inactive: [1] 90.5% | [2] 86.8% | [3] 95.2% | [4] 68.8% | [5] 132% | [6] 91.8% | [7] 71.9% | [8] 70% | [9] 83.1% | [10] 65.1%

N#CC1=C2NCCCNc3oc(nc3C#N)Cc3ccccc3CC(=N1)O2
inactive: [1] 93.9% | [2] 99.5% | [3] 105% | [4] 72.9% | [5] 106% | [6] 87.4% | [7] 77.3% | [8] 95.5% | [9] 30.4% | [10] 84.1%

Cc1ccc(S(=O)(=O)NCCCNc2nc(Nc3ccc(N4CCN(C)CC4)cc3)nc3ccsc23)cc1
active: [10] 9.91%
inactive: [1] 92.9% | [2] 78.8% | [3] 58.3% | [4] 50.7% | [5] 124% | [6] 11.7% | [7] 14.5% | [8] 56.2% | [9] 18.1%

C#C[C@]1(O)CC[C@H]2[C@@H]3CC=C4c5sc(Nc6cc(Cl)ccc6OC)nc5CC[C@]4(C)[C@H]3CC[C@@]21C
active: [1] 1.15% | [7] -4.8% | [8] -2.08% | [9] 8.93% | [10] 1.34%
inactive: [2] 22.3% | [3] 53.7% | [4] 16.1% | [5] 48.4% | [6] 32.1%

COc1cc2oc(-c3cccc(NC(=O)[C@@H](N)C(C)C)c3)cc(=O)c2c(OC)c1OC
inactive: [1] 102% | [2] 98.4% | [3] 101% | [4] 76.3% | [5] 97.7% | [6] 100% | [7] 91.1% | [8] 95.7% | [9] 97.9% | [10] 99.9%

C=C1CCc2nc(SCC(=O)O)ccc2N1
inactive: [1] 104% | [2] 101% | [3] 97.1% | [4] 91.1% | [5] 100% | [6] 102% | [7] 97.3% | [8] 85.7% | [9] 96.9% | [10] 97.5%

C1=CC(c2nn3c(-c4ccccc4)nnc3s2)=Cc2ccccc2O1
inactive: [1] 74.7% | [2] 88.5% | [3] 78.9% | [4] 53.4% | [5] 116% | [6] 76.7% | [7] 47.6% | [8] 67.5% | [9] 27.9% | [10] 39.2%

Clc1cccc(/C=N/Nc2nc(N/N=C/c3cccc(Cl)c3)nc(N3CCOCC3)n2)c1
active: [1] -1.89% | [8] 4.3% | [10] 6.04%
inactive: [2] 72.2% | [3] 59.9% | [4] 26.8% | [5] 100% | [6] 25.8% | [7] 37.6% | [9] 24.8%

Cc1ccc(C)c(NC2=C(Cl)C(=O)c3nc(C)ccc3C2=O)c1
active: [1] -36.2% | [2] 1.21% | [3] -81.7% | [4] -81.4% | [6] -96.3% | [9] 0.186% | [10] -11%
inactive: [5] 147% | [7] 57% | [8] 83.8%

Cc1cc(NS(=O)(=O)c2ccc(NC(=O)CSc3nc4ccccc4c(=O)n3-c3ccccc3)cc2)no1
inactive: [1] 109% | [2] 96.8% | [3] 101% | [4] 85.9% | [5] 108% | [6] 98.1% | [7] 94.9% | [8] 99.6% | [9] 96.8% | [10] 107%

C#CCOc1ccc(/C=N/Nc2nc(-c3ccc(OC)cc3)cs2)cc1
inactive: [1] 95.8% | [2] 62.8% | [3] 78.3% | [4] 66.8% | [5] 101% | [6] 84.2% | [7] 66.3% | [8] 63% | [9] 76.1% | [10] 73.7%

N/C(=N\C(N)=N\c1nc2ccccc2s1)c1ccc(Cl)cc1
inactive: [1] 96.8% | [2] 59.8% | [3] 61.1% | [4] 73.1% | [5] 132% | [6] 62.1% | [7] 65.1% | [8] 74.7% | [9] 57.9% | [10] 74%

C#Cc1cc(C(=O)Nc2ccc(CNCCN3CCOCC3)c(C(F)(F)F)c2)ccc1C
inactive: [1] 104% | [2] 84.7% | [3] 93.5% | [4] 72.7% | [5] 108% | [6] 98.4% | [7] 82.7% | [8] 90.4% | [9] 98.7% | [10] 81.6%

OCC(Nc1ncnc2ccc(-c3cnc4cnccn34)cc12)c1ccccc1 (stereo not given)
inactive: [1] 45% | [2] 52.3% | [3] 80.7% | [4] 36.6% | [5] 40% | [6] 43.3% | [7] 41.7% | [8] 76.4% | [9] 80.5% | [10] 76.1%

O=C(/C=C/c1ccccc1)c1cccc(O)c1
inactive: [1] 108% | [2] 98.6% | [3] 98.8% | [4] 76.2% | [5] 108% | [6] 106% | [7] 91.5% | [8] 105% | [9] 77.8% | [10] 85.2%

CS(=O)(=O)c1ccc(/C(=N/N=C(N)N)c2ccc(F)cc2)cc1
inactive: [1] 97.2% | [2] 85.3% | [3] 106% | [4] 92.7% | [5] 92% | [6] 98% | [7] 51.4% | [8] 88.8% | [9] 74.9% | [10] 103%

O=C(Nc1ccccc1)Nc1nc2ccc([N+](=O)[O-])cc2[nH]1
inactive: [1] 53.9% | [2] 43.6% | [3] 62.7% | [4] 44.2% | [5] 39.1% | [6] 37.6% | [7] 27.1% | [8] 11.1% | [9] 52.2% | [10] 55.7%

C[C@H](Nc1ncnc2ccc(-c3cnc(Cl)c(NS(C)(=O)=O)c3)cc12)c1ccccc1
active: [1] -84.9% | [2] -34.3% | [4] -63.5% | [5] -82.3% | [6] 9.8% | [7] -22.4% | [8] -23.8% | [9] 7.38% | [10] -16.5%
inactive: [3] 13.4%
